Measurements published in paper PMC7862700, “An all-to-all approach to the identification of sequence-specific readers for epigenetic DNA modifications on cytosine”.

Experiments:
Experiment in all cases: DAPPL (digital affinity profiling via proximity ligation, sequencing); 10 mM Tris-HCl pH 7.5, 50 mM NaCl, 1 mM DTT, 4% glycerol, room temperature, 30 min; GST-TFs on glutathione beads, 16-mer random dsDNA library, 0.1% formaldehyde crosslink after washing; high values mean tight binding
Settings in all cases: protein: recombinant; tags: N-terminal GST; dsDNA, one strand shown
ELK1 = target: T1, ELK1 (Homo sapiens, UniProt P19419 1-428)
T1 sequence: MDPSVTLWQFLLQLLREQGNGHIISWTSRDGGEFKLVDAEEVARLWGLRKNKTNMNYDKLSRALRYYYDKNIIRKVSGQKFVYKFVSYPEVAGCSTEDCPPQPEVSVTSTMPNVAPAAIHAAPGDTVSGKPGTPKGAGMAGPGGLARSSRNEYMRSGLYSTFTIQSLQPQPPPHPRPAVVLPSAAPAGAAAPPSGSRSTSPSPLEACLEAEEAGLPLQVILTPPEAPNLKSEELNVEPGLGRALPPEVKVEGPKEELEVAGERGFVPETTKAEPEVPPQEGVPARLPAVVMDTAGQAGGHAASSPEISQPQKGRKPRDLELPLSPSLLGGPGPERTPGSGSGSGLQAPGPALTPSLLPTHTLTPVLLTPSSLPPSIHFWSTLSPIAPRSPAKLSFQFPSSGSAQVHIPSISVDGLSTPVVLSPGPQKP
Procedure, shortened: (§1)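 Pools were built from human transcription factors expressed in yeast as GST fusions, captured on glutathione beads and DNA-barcoded, along with a tag-only sample. Incubation with 200 nmole of a 16-mer random double-stranded DNA library lasted 30 min at room temperature in Tris/NaCl/DTT/glycerol buffer, and was followed by washing, 0.1% formaldehyde crosslinking, proximity ligation, PCR amplification and Illumina NextSeq500 sequencing. Binding signal is the quotient of each hexamer's read frequency for a factor and its frequency for the tag-only sample.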

ERG = target: T2, ERG (Homo sapiens, UniProt P11308 1-479)
T2 sequence: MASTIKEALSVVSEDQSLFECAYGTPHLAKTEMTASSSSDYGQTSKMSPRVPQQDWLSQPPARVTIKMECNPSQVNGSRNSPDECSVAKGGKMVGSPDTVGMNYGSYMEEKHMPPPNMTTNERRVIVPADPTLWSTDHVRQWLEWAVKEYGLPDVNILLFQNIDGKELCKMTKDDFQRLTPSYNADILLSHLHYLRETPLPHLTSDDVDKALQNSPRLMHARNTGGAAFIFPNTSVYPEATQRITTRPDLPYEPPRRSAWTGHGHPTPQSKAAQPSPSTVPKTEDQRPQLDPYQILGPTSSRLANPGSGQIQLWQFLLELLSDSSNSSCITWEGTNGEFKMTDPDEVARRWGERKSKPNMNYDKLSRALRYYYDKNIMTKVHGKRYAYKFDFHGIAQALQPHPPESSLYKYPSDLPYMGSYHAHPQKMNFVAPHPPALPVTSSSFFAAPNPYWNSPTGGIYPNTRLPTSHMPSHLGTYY
Procedure, shortened: as §1

ETV5 = ETV5 (Homo sapiens, UniProt P41161 1-510)
Procedure, shortened: as §1

ELK4 = target: T3, ELK4 (Homo sapiens, UniProt P28324-2 1-405)
T3 sequence: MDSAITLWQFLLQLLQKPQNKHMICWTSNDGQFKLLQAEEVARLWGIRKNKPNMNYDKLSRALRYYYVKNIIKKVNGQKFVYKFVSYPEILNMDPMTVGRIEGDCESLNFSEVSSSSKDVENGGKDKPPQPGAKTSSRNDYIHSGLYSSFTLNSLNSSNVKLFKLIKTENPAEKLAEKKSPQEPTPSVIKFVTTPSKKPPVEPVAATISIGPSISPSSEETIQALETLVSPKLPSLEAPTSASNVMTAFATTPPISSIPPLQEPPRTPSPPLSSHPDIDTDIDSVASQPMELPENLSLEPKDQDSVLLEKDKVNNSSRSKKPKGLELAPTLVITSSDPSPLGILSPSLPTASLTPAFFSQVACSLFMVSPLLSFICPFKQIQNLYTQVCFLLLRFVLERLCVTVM
Procedure, shortened: as §1

ETV1 = ETV1 (Homo sapiens, UniProt P50549 1-477)
Procedure, shortened: as §1

ETV3L = target: T4, ETV3L (Homo sapiens, UniProt Q6ZN32 1-361)
T4 sequence: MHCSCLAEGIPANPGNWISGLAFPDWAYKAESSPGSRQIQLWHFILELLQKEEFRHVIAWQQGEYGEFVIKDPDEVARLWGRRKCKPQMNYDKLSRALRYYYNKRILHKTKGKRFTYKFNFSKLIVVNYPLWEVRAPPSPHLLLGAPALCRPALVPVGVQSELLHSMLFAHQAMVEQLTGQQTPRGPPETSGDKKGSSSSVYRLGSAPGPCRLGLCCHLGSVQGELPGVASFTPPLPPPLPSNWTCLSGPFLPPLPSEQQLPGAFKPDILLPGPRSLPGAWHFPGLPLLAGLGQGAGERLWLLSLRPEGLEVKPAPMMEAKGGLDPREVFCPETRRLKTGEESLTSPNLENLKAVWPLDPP
Procedure, shortened: as §1

ETS2 = target: T5, ETS2 (Homo sapiens, UniProt P15036 1-469)
T5 sequence: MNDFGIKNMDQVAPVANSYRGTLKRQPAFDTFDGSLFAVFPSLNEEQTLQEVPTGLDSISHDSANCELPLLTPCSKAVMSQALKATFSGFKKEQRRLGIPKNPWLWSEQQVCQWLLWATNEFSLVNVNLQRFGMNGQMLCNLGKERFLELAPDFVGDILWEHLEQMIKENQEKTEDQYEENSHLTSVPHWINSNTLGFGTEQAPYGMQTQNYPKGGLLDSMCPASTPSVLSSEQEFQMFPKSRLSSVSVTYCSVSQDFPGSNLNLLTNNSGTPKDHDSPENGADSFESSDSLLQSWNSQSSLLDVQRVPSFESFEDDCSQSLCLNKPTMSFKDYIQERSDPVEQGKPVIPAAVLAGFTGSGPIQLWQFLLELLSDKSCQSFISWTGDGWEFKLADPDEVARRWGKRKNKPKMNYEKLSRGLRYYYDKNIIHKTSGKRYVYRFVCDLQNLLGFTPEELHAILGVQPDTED
Procedure, shortened: as §1

SPDEF = target: T6, SPDEF (Homo sapiens, UniProt O95238 1-335)
T6 sequence: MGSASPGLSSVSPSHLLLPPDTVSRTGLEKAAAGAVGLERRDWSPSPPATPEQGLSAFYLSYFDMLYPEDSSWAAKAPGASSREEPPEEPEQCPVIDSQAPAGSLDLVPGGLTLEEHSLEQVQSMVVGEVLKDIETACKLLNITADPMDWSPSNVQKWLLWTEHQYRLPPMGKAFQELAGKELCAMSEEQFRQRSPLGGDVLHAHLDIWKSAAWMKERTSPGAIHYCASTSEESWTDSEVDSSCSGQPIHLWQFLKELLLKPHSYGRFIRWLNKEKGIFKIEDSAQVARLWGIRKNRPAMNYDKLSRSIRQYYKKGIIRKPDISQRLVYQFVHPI
Procedure, shortened: as §1

ETV7 = target: T7, ETV7 (Homo sapiens, UniProt Q9Y603 1-341)
T7 sequence: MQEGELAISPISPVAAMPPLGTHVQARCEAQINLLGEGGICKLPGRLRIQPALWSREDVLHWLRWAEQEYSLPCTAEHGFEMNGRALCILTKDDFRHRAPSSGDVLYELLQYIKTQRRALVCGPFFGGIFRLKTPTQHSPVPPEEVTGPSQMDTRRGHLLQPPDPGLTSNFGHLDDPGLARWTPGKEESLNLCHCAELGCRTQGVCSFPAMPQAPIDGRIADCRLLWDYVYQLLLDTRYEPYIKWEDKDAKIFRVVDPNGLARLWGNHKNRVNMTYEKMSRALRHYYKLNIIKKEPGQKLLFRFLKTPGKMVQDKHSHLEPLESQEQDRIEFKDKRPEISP
Procedure, shortened: as §1

ETV3 = target: T8, ETV3 (Homo sapiens, UniProt P41162-2 1-143)
T8 sequence: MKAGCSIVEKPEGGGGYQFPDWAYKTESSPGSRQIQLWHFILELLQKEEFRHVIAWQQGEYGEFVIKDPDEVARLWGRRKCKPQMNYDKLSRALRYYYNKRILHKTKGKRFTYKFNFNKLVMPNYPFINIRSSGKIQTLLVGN
Procedure, shortened: as §1

ETV6 = ETV6 (Homo sapiens, UniProt P41212 1-452)
Procedure, shortened: as §1

ELF1 = ELF1 (Homo sapiens, UniProt P32519 1-619)
Procedure, shortened: as §1

EHF = target: T9, EHF (Homo sapiens, UniProt Q9NZC4 1-300)
T9 sequence: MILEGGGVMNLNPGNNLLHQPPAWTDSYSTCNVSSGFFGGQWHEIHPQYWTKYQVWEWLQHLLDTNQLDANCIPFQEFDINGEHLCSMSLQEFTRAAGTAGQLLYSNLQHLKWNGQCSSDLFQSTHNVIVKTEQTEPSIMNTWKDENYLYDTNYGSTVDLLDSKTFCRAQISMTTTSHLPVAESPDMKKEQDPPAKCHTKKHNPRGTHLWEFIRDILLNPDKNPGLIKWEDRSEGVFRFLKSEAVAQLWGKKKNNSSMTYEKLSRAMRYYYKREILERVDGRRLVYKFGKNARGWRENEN
Procedure, shortened: as §1

ELF3 = target: T10, ELF3 (Homo sapiens, UniProt P78545 1-371)
T10 sequence: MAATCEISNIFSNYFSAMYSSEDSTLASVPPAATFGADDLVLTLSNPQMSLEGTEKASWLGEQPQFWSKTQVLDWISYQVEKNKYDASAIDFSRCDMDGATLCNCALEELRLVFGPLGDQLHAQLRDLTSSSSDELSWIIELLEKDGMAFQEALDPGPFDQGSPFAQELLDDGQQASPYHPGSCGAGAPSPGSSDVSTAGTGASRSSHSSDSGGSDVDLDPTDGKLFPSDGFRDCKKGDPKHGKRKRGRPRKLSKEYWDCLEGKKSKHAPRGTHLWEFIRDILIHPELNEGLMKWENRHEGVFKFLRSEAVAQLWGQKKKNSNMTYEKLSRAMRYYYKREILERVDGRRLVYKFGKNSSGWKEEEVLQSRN
Procedure, shortened: as §1

ERF = target: T11, ERF (Homo sapiens, UniProt P50548 1-548)
T11 sequence: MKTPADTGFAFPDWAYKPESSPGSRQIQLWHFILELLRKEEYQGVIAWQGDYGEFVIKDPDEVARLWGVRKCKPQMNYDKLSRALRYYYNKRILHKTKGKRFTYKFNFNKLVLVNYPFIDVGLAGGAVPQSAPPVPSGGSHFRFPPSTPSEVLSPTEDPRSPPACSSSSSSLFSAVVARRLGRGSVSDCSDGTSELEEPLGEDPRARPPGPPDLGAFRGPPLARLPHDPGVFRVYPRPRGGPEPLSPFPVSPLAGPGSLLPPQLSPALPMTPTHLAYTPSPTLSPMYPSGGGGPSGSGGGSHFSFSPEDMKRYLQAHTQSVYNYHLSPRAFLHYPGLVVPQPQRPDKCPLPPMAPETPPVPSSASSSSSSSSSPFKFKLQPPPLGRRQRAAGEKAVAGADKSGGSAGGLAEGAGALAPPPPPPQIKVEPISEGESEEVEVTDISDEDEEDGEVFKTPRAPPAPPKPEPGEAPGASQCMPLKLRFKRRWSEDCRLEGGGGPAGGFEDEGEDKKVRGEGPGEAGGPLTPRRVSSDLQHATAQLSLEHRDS
Procedure, shortened: as §1

ETV5, sequence (P41161 whole entry): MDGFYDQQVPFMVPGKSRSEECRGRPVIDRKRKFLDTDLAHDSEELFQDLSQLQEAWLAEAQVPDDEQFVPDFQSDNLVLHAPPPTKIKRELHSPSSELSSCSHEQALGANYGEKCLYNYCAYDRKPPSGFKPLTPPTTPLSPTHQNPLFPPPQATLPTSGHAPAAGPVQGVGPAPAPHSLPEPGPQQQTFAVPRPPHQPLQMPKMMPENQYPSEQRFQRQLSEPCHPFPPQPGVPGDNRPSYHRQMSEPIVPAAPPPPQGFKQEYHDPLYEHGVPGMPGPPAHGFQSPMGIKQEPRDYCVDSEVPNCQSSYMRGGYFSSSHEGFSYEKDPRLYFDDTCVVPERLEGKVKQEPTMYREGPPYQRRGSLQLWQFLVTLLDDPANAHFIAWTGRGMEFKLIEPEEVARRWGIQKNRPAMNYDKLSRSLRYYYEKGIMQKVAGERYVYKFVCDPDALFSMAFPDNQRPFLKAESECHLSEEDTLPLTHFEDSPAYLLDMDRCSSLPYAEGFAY
ETV6, sequence (P41212 whole entry): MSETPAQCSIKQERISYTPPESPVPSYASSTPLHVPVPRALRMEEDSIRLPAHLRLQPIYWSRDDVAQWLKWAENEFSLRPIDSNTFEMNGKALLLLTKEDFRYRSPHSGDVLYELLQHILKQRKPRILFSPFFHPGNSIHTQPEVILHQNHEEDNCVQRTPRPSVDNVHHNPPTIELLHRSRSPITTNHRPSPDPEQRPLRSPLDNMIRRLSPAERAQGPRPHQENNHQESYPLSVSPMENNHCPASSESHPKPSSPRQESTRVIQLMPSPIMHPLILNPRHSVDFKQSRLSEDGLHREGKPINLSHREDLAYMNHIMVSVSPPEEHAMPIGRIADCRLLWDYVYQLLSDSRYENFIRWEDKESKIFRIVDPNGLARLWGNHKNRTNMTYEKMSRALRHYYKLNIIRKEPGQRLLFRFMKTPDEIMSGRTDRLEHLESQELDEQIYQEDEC
ETV1, sequence (P50549 whole entry): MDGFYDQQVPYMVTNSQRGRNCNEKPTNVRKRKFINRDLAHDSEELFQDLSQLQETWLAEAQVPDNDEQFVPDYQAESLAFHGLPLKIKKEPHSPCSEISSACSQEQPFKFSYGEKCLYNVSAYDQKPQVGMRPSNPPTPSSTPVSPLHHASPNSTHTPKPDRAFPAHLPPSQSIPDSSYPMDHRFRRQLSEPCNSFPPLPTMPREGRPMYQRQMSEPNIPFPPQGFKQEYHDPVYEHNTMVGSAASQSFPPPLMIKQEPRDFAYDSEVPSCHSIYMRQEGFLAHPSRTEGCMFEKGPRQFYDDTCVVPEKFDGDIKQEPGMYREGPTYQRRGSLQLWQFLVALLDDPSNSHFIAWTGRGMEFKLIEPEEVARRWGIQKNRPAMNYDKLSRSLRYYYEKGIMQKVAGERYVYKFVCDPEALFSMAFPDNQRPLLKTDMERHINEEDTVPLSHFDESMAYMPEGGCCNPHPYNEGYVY
ELF1, sequence (P32519 whole entry): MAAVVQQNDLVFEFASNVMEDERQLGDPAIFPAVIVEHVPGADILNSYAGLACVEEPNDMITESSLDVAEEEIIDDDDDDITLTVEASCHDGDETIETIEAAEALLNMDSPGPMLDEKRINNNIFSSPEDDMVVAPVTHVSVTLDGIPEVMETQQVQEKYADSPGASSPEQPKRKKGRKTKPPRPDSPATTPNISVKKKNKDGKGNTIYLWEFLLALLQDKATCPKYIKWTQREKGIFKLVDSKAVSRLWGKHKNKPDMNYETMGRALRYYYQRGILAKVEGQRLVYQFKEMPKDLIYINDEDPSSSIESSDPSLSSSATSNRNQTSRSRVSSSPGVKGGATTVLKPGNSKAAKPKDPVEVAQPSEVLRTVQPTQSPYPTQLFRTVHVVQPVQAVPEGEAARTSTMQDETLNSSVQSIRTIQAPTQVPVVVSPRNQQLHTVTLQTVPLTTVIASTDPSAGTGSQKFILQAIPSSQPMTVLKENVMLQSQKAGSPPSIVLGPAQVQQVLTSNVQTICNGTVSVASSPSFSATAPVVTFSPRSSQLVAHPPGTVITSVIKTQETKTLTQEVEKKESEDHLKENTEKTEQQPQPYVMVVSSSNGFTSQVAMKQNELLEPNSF

Row | Sequence | binding signal (ELK1) | binding signal (ERG) | binding signal (ETV5) | binding signal (ELK4) | binding signal (ETV1) | binding signal (ETV3L) | binding signal (ETS2) | binding signal (SPDEF) | binding signal (ETV7) | binding signal (ETV3) | binding signal (ETV6) | binding signal (ELF1) | binding signal (EHF) | binding signal (ELF3) | binding signal (ERF)
1 | TCAGTT | 1.03 fold enrichment (6-mer frequency, TF over GST control) | 1.03 fold enrichment (6-mer frequency, TF over GST control) | 1 fold enrichment (6-mer frequency, TF over GST control) | 1.08 fold enrichment (6-mer frequency, TF over GST control) | 1.04 fold enrichment (6-mer frequency, TF over GST control) | 1.05 fold enrichment (6-mer frequency, TF over GST control) | 1.04 fold enrichment (6-mer frequency, TF over GST control) | 1.04 fold enrichment (6-mer frequency, TF over GST control) | 1.02 fold enrichment (6-mer frequency, TF over GST control) | 1.05 fold enrichment (6-mer frequency, TF over GST control) | 1.03 fold enrichment (6-mer frequency, TF over GST control) | – | – | – | –
2 | TCAAGC | – | 1.01 fold enrichment (6-mer frequency, TF over GST control) | 1.02 fold enrichment (6-mer frequency, TF over GST control) | 1.01 fold enrichment (6-mer frequency, TF over GST control) | – | 1.08 fold enrichment (6-mer frequency, TF over GST control) | 1 fold enrichment (6-mer frequency, TF over GST control) | – | 1.04 fold enrichment (6-mer frequency, TF over GST control) | 1.08 fold enrichment (6-mer frequency, TF over GST control) | 1.03 fold enrichment (6-mer frequency, TF over GST control) | 1 fold enrichment (6-mer frequency, TF over GST control) | 1.01 fold enrichment (6-mer frequency, TF over GST control) | 1.04 fold enrichment (6-mer frequency, TF over GST control) | 1.06 fold enrichment (6-mer frequency, TF over GST control)
